TbPYK inhibitor: inhibitors of Trypanosoma brucei pyruvate kinase. Q57TT1. TbPYK enzyme, Kinase-Glo Plus ATP luminescence, 45 min. Potency, µM (series often up to 76.8 µM), without a hit: at the top dose activity, negative = inhibition, usual class: inhibitors. 410,000 compounds, 0.12% hits; also: potency is read from the fitted curve at half-maximal effect; % is scaled to controls: 0 for no effect and ±100 for the full control effect; nearly all actives have a fitted effect of over 50% in size
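In this concentration-response screen, enzyme-free wells defined baseline while DMSO plates tracked drift. Each reaction combined TbPYK, substrate, compound and 130 uM ADP for 45 min at room temperature. Kinase-Glo Plus luminescence gave the signal.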
LmPK inhibitor: LmPK (Leishmania mexicana) enzyme inhibition; Q27686; purified LmPK, Kinase-Glo ATP luminescence, 1 h; Potency, µM (series often up to 57.5 µM), without a hit: at the highest dose activity change, negative = inhibition, hits mostly inhibitors; 290,000 compounds, 0.37% hits; AID 1721; also: potency is read from the fitted curve at half-maximal effect; % is scaled to controls: 0 for no effect and ±100 for the full control effect
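qHTS format; LmPK 0.1 nM; substrates PEP 0.5 mM and ADP 0.1 mM. One-hour room-temperature incubation, then coupled luciferase luminescence; 0.5 nM enzyme wells mark activation.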
Cycloheximide cs: counter-screen hit for Shiga toxin inhibitors, cycloheximide; max response, %; cell reporter, cycloheximide protein synthesis inhibition counterscreen; 300,000 compounds, 12% hits; in the data active = max response mostly above about 13%, no sharp cut-off; inactive = mostly below about 14%; also: read at 38.3 µM for the half of the compounds with a filed dose; 0% is about no effect
FBPA Giardia inh: blocks Giardia fructose-bisphosphate aldolase activity; purified Giardia FBPA; Potency, µM (doses to about 59.6 µM), for inactives: top-dose activity, negative = inhibition, actives largely listed as inhibitors; 290,000 compounds, 0.71% hits; AID 2451; also: potency is read from the fitted curve at half-maximal effect; % is scaled to controls: 0 for no effect and ±100 for the full control effect; nearly all actives have a fitted effect of over 55% in size
Target sequence (A8B2U2 whole entry, looked up): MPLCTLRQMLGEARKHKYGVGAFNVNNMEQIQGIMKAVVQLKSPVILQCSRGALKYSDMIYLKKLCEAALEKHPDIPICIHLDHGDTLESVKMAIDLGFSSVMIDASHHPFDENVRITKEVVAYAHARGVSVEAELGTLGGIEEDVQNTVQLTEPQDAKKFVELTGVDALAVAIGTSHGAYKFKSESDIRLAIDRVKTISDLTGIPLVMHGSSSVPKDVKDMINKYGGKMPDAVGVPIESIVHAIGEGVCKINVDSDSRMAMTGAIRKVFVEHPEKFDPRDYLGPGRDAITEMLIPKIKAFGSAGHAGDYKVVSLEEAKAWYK
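40 nM FBPA preincubated 10 min at RT with compound (up to 57.5 uM final), then substrate plus GAPDH/TPI/NAD/arsenate coupling and diaphorase/resazurin added. Fluorescence read after 20 min at RT, 525/598 nm.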
Shiga toxin inh: Shiga toxin inhibition; Vero cells, Shiga toxin protein synthesis inhibition reporter; inhibition, % at 38.7 µM; 290,000 compounds, 9.2% hits; AID 2315; in the data active = inhibition mostly above about 28%, no sharp cut-off; inactive = mostly below about 43%; also: 0% is about no effect
RE007 growth inh: less growth of the S. pombe RE007 Vpr strain | S. pombe RE007 Vpr strain, BacTiter-Glo ATP luminescence, 24 h | Potency, µM (doses to about 92.2 µM), without a hit: at the top dose activity change, negative = less growth, usual class: inhibitors | 360,000 compounds, 0.21% hits; active = well fitted falling curve with a large enough effect; inconclusive = small, poorly fitted or top-dose-only effect; inactive = no such curve, though single readings can be large or run the other way; also: potency is read from the fitted curve at half-maximal effect; % is scaled to controls: 0 for no effect and ±100 for the full control effect; nearly all actives have a fitted effect of over 50% in size
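Fission yeast strain RE007, carrying one chromosomally integrated HIV-1 vpr copy, was seeded at OD 0.01 in PMG+AL medium with 23 nL pinned compound. After 24 h at 30 °C and 99% humidity, viability was read by BacTiter-Glo luminescence.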
Starred values were filed as active, the others as inactive; ? = inconclusive; / = no result given. Only a selection was taken, and hits are over-represented in it overall. Unless noted, calls follow the shape of the dose curve; as a rule, active = well fitted curve in the direction sought with a large enough effect; inconclusive = small, poorly fitted or top-dose-only effect, or another doubt; inactive = no such curve, though single readings can be large; an effect the other way counts as inactive or inconclusive.

SMILES	TbPYK inhibitor	LmPK inhibitor	Cycloheximide cs	FBPA Giardia inh	Shiga toxin inh	RE007 growth inh
O=C(Nc1ccccc1)C1=C[C@@H](C2CCCCC2)C[C@@H](OCc2ccc(CO)cc2)O1	-2.4%	6.8%	40.5*	-5.2%	84.0*	-14.6%
N/C(=N\OC(=O)/C=C/c1ccccc1)c1cccnc1	2.3%	-12.6%	32.2*	1.6%	70.0*	-1.7%
O=C(NCc1cccs1)c1ccc2ccccc2n1	-6.3%	1.0%	32.0*	3.4%	73.0	-4.4%
O=C(NC1CCCCCC1)c1ccc(-n2cnnc2)cc1	-10.7%	-7.1%	-1.3	1.9%	11.7	9.8%
Cc1ccc(CSCC(=O)Nc2ccccc2C(=O)O)cc1	-2.9%	-2.8%	35.6*	-11.8%	47.1*	1.0%
O=C(Nc1ccc2c(c1)Cc1ccccc1-2)c1ccncc1	-5.8%	1.9%	33.3*	1.6%	66.1*	-15.5%
CN1CCN(NC(=O)c2ccc(Cl)c([N+](=O)[O-])c2)CC1	-0.1%	3.5%	-0.4	3.0%	-21.9	13.2%
CCC(=O)Nc1cccc(C(=O)OCC(=O)c2ccccc2Cl)c1	-2.3%	0.8%	30.9*	-1.0%	74.4*	20.0%
N/C(=N\OC(=O)/C=C/c1ccccc1Cl)c1cccnc1	-8.0%	-1.6%	63.3*	0.1%	112.3*	1.1%
O=[N+]([O-])c1ccc(O)c(N=Cc2sc3ccccc3c2O)c1	-12.7%	-23.8%	60.0*	?	60.7*	-24.7%
CS(=O)(=O)c1ccc(C(=O)Nc2cc(S(C)(=O)=O)ccc2Cl)cc1	-2.1%	4.3%	0.4	3.2%	-23.3	0.8%
CCOc1ccc(NS(=O)(=O)c2cccc(C(=O)N3CCN(C/C=C/c4ccccc4)CC3)c2)cc1	9.0%	/	/	/	/	26.8%
O=C(CC(=O)c1ccccc1)Nc1cc(C(F)(F)F)ccc1Cl	2.1%	-0.9%	16.2*	0.7%	24.8	-7.3%
Cc1coc2cc3oc(=O)c(CC(=O)NCc4ccccc4)c(C)c3cc12	1.2%	/	/	/	/	/
O=C(Nc1ccc(Cl)c(Cl)c1)c1ccncc1	-0.2%	-1.2%	30.6*	0.7%	101.0*	?
Cc1ccc(NC(=O)c2ccc(Cl)c(N3C(=O)C=CC3=O)c2)cc1	?	10.4%	56.9*	-29.4%	81.0*	?
COC(=O)c1sc(-c2ccc(C(C)(C)C)cc2)cc1NC(=O)c1ccccc1C(=O)O	0.7%	1.1%	44.0*	5.7%	83.8*	9.5%
CC(C)(C)c1nnc(NC(=O)c2ccc3c(c2)OCO3)s1	-20.6%	-1.4%	39.5*	-22.0%	169.8*	0.8%
COc1ccccc1NC(=O)Nc1nnc(C(C)C)s1	1.9%	3.0%	50.6*	0.9%	74.6*	3.1%
COc1ccccc1C(=O)NC(=O)COC(=O)c1cccc(NC(C)=O)c1	-0.1%	0.3%	27.9*	/	9.6	-18.1%
Cc1ccc(-c2n[nH]c(=S)n2C)cc1	-18.3%	1.3%	-4.2	-8.3%	-13.8	15.0%
Cc1scc(-c2n[nH]c(=S)n2Cc2ccccc2)c1C	3.16µM*	?	-3.0	13.7%	-5.5	-7.9%
c1ccc(OCc2nn3c(-c4ccccn4)nnc3s2)cc1	0.7%	-2.7%	32.5*	8.5%	68.1*	9.0%
CC(C)CN1CCC2(CC1)CCN(S(=O)(=O)c1ccccc1)CC2	-8.6%	/	/	6.5%	/	/
C#CCNC(=O)C1=C[C@@H](c2ccc(C#C)cc2)C[C@@H](OCCCCO)O1	-1.3%	/	/	/	/	0.5%
SMILES	TbPYK inhibitor	LmPK inhibitor	Cycloheximide cs	FBPA Giardia inh	Shiga toxin inh	RE007 growth inh
O=C(Nc1cccnc1)c1ccc(Cl)c(Cl)c1	-5.8%	-4.9%	23.9*	4.5%	/	-14.1%
COc1cccc(C(=O)Nc2c3c(nn2-c2ccc(C)cc2C)CS(=O)(=O)C3)c1OC	4.3%	/	/	/	/	/
C#CCNC(=O)C1=C[C@H](c2ccc(C(F)(F)F)cc2)C[C@H](OCCCCO)O1	6.3%	4.2%	8.6*	?	41.9	5.8%
Cn1ccsc1=NC(=O)c1cccc(C#N)c1	-8.5%	-0.1%	14.8*	13.6%	60.8	-9.2%
Cc1cc(F)ccc1NCC(=O)Nc1ccccc1Br	-7.6%	1.6%	25.9*	?	116.2*	-13.7%
CCOC(=O)N1CCN(C(=O)COC(=O)c2oc3ccc(OC)cc3c2C)CC1	7.3%	-2.2%	16.2*	-4.8%	32.1*	-2.1%
Cc1ccc(NC(=O)CSCC(=O)NCCc2ccccc2)cc1	-8.6%	-1.9%	1.7	/	-3.8	3.6%
COCCCNc1nc2c(c(=O)n(Cc3ccccc3)c(=O)n2C)n1C	0.0%	/	/	/	/	/
O=C(NC(=S)Nc1ccc(NC(=O)c2ccccc2)cc1)c1ccc(F)cc1	-5.4%	9.7%	11.6	/	-4.5	21.1%
Cc1ccc(NC(=O)CCOc2ccccc2C)cc1F	0.2%	1.0%	29.7*	-3.7%	38.0	1.5%
COc1cccc(-c2nn3c(-c4ccccn4)nnc3s2)c1	-11.3%	2.4%	15.2*	14.7%	42.1	-13.7%
O=C(Nc1ccccc1)C1=C[C@@H](C2CCCCC2)C[C@@H](OCCCCO)O1	-3.3%	3.8%	73.7*	-5.3%	172.4*	-3.6%
COCCCNC(=O)COC(=O)c1ccc(-c2nc3ccccc3s2)s1	1.3%	-8.2%	47.5*	3.3%	75.7*	-1.8%
CC(C)C[C@H]1CNC(=S)N1C[C@H]1CCCN1C[C@H](Cc1ccccc1)N1C[C@H](CC(C)C)N(CCc2ccccc2)C1=S	-0.7%	/	/	/	/	-22.6%
CCNc1ncc2nc(-c3ccc(Cl)cc3)c(=O)n(CCC#N)c2n1	/	/	/	0.5%	/	/
COc1ccc2oc(C(=O)OCC(=O)Nc3ccccc3)c(C)c2c1	0.1%	-1.7%	29.1*	-1.0%	34.7*	-14.7%
Cc1ccc(C)c(-n2c(-c3csc(C)c3C)n[nH]c2=S)c1	?	7.08µM*	-5.3	10.6%	-3.8	5.2%
O=CN1CCN(C(=O)c2ccc(-c3nc4ccccc4s3)s2)CC1	-2.9%	-0.7%	42.7*	0.1%	123.5*	3.4%
Cc1cc([N+](=O)[O-])ccc1NC(=O)c1cccc(NC(=O)C(C)C)c1	0.0%	-1.7%	15.5*	-1.0%	107.9*	58.4%
C#CCNC(=O)C1=C[C@H](C2CCCCC2)C[C@H](OCCCCO)O1	-0.8%	8.1%	-1.6	-15.3%	-1.0	2.2%
CCOC(=O)c1sc(=NC(=O)COc2ccc(Cl)cc2)n(C)c1C	-6.7%	-5.3%	-1.1	4.0%	11.0	-8.0%
O=C(O)[C@H](Cc1ccccc1)NC(=O)N1CCN(c2cccc(C(F)(F)F)c2)CC1	1.5%	1.4%	3.6	-2.4%	-4.7	-8.6%
COC(=O)c1sc(-c2ccc(C(C)(C)C)cc2)cc1NC(=O)CSCC(=O)O	-1.7%	2.4%	14.9*	17.4%	93.8	-12.5%
CSc1ccc(CCNC(=O)CCc2c(C)nc3c(c(C)nn3-c3ccccc3)c2C)cc1	-4.9%	/	/	/	/	/
Cc1cccn2cc(-c3cc4ccccc4oc3=O)nc12	-5.9%	-17.8%	53.4*	10.6%	110.5*	-3.7%
O=C(Nc1cnc2ccccc2c1)N1CCOCC1	-18.7%	-13.1%	42.4*	-0.1%	64.0*	-0.8%
CO[C@H](C(=O)[C@@H](O)[C@@H](C)O)C1Cc2cc3cc(O[C@H]4C[C@@H](O[C@H]5C[C@@H](O)[C@H](O)[C@@H](C)O5)[C@@H](O)[C@@H](C)O4)c(C)c(O)c3c(O)c2C(=O)[C@H]1O[C@H]1C[C@@H](O[C@H]2C[C@@H](O[C@H]3C[C@](C)(O)[C@H](O)[C@@H](C)O3)[C@H](O)[C@@H](C)O2)[C@H](O)[C@@H](C)O1 (some centres undefined)	2.0%	/	/	/	/	/
CC1(C(=O)NS(=O)(=O)c2ccc(C#N)cc2)CCN1C(=O)C1(c2ccccc2)CCCC1 (centres undefined)	-6.8%	/	/	/	/	6.7%

Compound activity: PubChem BioAssay, National Center for Advancing Translational Sciences (NCATS)
